# Records with an inconclusive call do not appear. The source made the active and inactive calls. The calls were made as follows, unless noted: active = hit-call score of the fitted dose curve at least 0.9, where 1 is the maximum; inactive = score below 0.9.
# Tests used:
# CD69, CD69 (gene 969) = assay: BSK_LPS_CD69: BioMAP Diversity Plus: LPS Assay for CD69 Biomarker Activity (AID 2284303); conditions: primary human HUVEC with PBMC
# Procedure, shortened: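 Human umbilical vein endothelial cells co-cultured with PBMC under LPS stimulation, chemical exposure 24 h; cell-surface CD69 measured by ELISA and fitted in the positive direction versus DMSO.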
# [1] = CCTE_Deisenroth_5AR_NBTE_donor: CCTE's 5alpha-reductase NanoBRET Target Engagement Assay […], Deisenroth Lab (AID 2284319); conditions: actives raise or lower the signal
# Procedure, shortened: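 Donor NanoLuc luminescence at 460-20 nm is the read-out, serving artifact detection. Transiently expressed SRD5A2-NanoLuc in HEK293T; 5 h total chemical exposure, testosterone tracer added for the final 2 h; fitting bidirectional relative to DMSO baseline.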
# [2] = CCTE_Deisenroth_5AR_NBTE_acceptor: CCTE's 5alpha-reductase NanoBRET Target Engagement Assay - Autofluorescence Screen, Deisenroth Lab (AID 2284321); conditions: actives raise or lower the signal;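 also: compound fluorescence in the acceptor channel under 460 nm excitation flags autofluorescence artifacts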
# Procedure, shortened: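 Autofluorescence check: ToxCast chemicals, nominal 100 uM, excitation 460 nm, n=3 runs. Acceptor fluorescence endpoint, bidirectional fit relative to DMSO. Parent assay in HEK293T, 5 h post-dose.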
# SRD5A2 (gene 6716) = assay: CCTE_Deisenroth_5AR_NBTE_ratio: CCTE's 5alpha-reductase NanoBRET Target Engagement Assay - Ratio, Deisenroth Lab (AID 2284322); conditions: actives raise or lower the signal
# Procedure, shortened: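 Reverse-transfect HEK293T with pNLF1-C-SRD5A2, express 20 h. Pre-incubate cells with chemical 3 h (8-point series, 10 nM - 29.9 uM, duplicate). Add testosterone tracer, 2 h more. Add substrate/inhibitor, read donor and acceptor emission.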
# SERPINA7 (gene 6906) = assay: CCTE_GLTED_hTBG: CCTE's human Thyroxine-binding Globulin (TBG) Inhibition Assay, Great Lakes Toxicology and Ecology Division (GLTED) Lab (AID 2284343; active = hit-call score of the fitted dose curve at least 0.9, where 1 is the maximum;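 also: active chemicals lower fluorescence versus DMSO baseline by displacing probe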)
# Procedure, shortened: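 Cell-free binding assay in which human TBG is incubated with test chemical for 2 hours and displacement of the fluorescent probe ANSA is read at 380 nm excitation/475 nm emission. Activity is fitted against DMSO as the negative control.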
# IYD (gene 389434) = assay: CCTE_GLTED_hIYD: CCTE's human Iodotyrosine Deiodinase (xIYD) Inhibition Assay, Great Lakes Toxicology and Ecology Division (GLTED) Lab (AID 2284317; active = hit-call score of the fitted dose curve at least 0.9, where 1 is the maximum;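 also: cell-free human IYD enzyme made in baculovirus insect cells; iodide freed from monoiodotyrosine measured by cerium arsenite color change at 420 nm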)
# Procedure, shortened: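 Human IYD expressed in a baculovirus-insect cell system was incubated 3 h with monoiodotyrosine and test chemical. Released iodide, separated on Dowex columns, was quantified by the Sandell-Kolthoff reaction at 420 nm; plates were normalized to MNT and DMSO/NaOH controls.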
# [3] = IUF_NPC2a_radial_glia_migration_72hr: Leibniz Research Institute for Environmental Medicine (IUF) 72-hour Neural Progenitor Cell Migration Assay for Radial Glia Migration (NPC2a) (AID 2284299)
# Procedure, shortened: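 Human fetal cortex (GW 16-19) neural progenitor spheres, 0.3 mm, plated on poly-D-lysine/laminin in N2 differentiation medium with compound from day 0. Radial glia migration distance (um, sphere core edge to migration edge) measured manually in four directions on 72 h brightfield images; well mean used.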
# [4] = IUF_NPC2b_neuronal_migration_120hr: Leibniz Research Institute for Environmental Medicine (IUF) 120-hour Neural Progenitor Cell Migration Assay for Neuron Migration (NPC2b) (AID 2284300)
# Procedure, shortened: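 hNPC spheres, PDL/laminin, DMEM:F12 3:1 + 1% N2, 37C/5% CO2; 7 concentrations + solvent control (DMSO ≤0.1%), 5 d exposure, half-feed day 3. Fix 120 h, TUBB3 ICC, HCI: mean neuron migration distance ÷ glia distance.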
# [5] = IUF_NPC3_neuronal_differentiation_120hr: Leibniz Research Institute for Environmental Medicine (IUF) 120-hour Neuronal Differentiation Assay (NPC3) (AID 2284301)
# Procedure, shortened: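 Primary human fetal neural progenitor spheres (GW 16-19, 0.3 mm) plated on poly-D-lysine/laminin in N2 medium, exposed from day 0 for 120 h with half-medium refresh at day 3. TUBB3+ cells as percent of Hoechst nuclei in migration area; DMSO baseline.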
# [6] = IUF_NPC4_neurite_length_120hr: Leibniz Research Institute for Environmental Medicine (IUF) 120-hour Neuronal Morphology Assay for Neurite Length (NPC4) (AID 2284302)
# Procedure, shortened: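 Human fetal cortex (GW 16-19) neural progenitor spheres, 0.3 mm, were plated on poly-D-lysine/laminin in N2 differentiation medium and exposed from day 0 for 120 h, half-feeding at day 3. Mean TUBB3+ neurite length (µm) came from skeletonized images, relative to DMSO.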
# [7] = IUF_NPC5_oligodendrocyte_differentiation_120hr: Leibniz Research Institute for Environmental Medicine (IUF) 120-hour Oligodendrocyte Differentiation Assay (NPC5) (AID 2284304; active = hit-call score of the fitted dose curve at least 0.9, where 1 is the maximum;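 also: primary human fetal neural progenitor spheres plated to migrate and differentiate; share of O4-positive cells among Hoechst nuclei found by CNN image analysis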)
# Procedure, shortened: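 hNPC spheres, fetal cortex GW 16-19; PDL/laminin, DMEM:F12 3:1 + 1% N2, 37C/5% CO2; 7 concentrations + solvent control, 5 d exposure, half-change day 3. Readout: %O4+ of Hoechst+ nuclei in migration area, CNN classification; DMSO baseline.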
# [8] = IUF_NPC4_neurite_area_120hr: Leibniz Research Institute for Environmental Medicine (IUF) 120-hour Neuronal Morphology Assay for Neurite Area (NPC4) (AID 2284305; active = hit-call score of the fitted dose curve at least 0.9, where 1 is the maximum)
# Procedure, shortened: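 Human fetal cortex-derived neural progenitor spheres (0.3 mm, GW 16-19) plated on poly-D-lysine/laminin in N2 differentiation medium and exposed from day 0 for 120 h across 7 concentrations plus solvent control. Neurite area is mean pixel area per TUBB3-positive neuron via skeletonization, analysed relative to DMSO.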
# [9] = IUF_NPC2-5_cytotoxicity_72hr: Cytotoxicity Assessment at 72 hours in the Leibniz Research Institute for Environmental Medicine (IUF) Neural Progenitor Cell Migration and Differentiation Assay for Cytotoxicity (NPC2-5) (AID 2284306; active = hit-call score of the fitted dose curve at least 0.9, where 1 is the maximum;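 also: LDH release into supernatant measured by resorufin fluorescence marking membrane damage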)
# Procedure, shortened: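 Human fetal (GW 16-19) neural progenitor spheres, 0.3 mm, plated on poly-D-lysine/laminin in N2 differentiation medium and exposed from day 0 to 7 concentrations plus solvent control (DMSO ≤0.1%). LDH-dependent resazurin-to-resorufin fluorescence in supernatant at 72 h.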
# [10] = IUF_NPC2-5_cytotoxicity_120hr: Cytotoxicity Assessment at 120 hours in the Leibniz Research Institute for Environmental Medicine (IUF) Neural Progenitor Cell Migration and Differentiation Assay (NPC2-5) (AID 2284307; active = hit-call score of the fitted dose curve at least 0.9, where 1 is the maximum)
# Procedure, shortened: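 hNPC spheres on PDL/laminin, N2 medium, 37C; 7 concs + solvent control, DMSO ≤0.1%; 5-day exposure, half medium changed day 3. LDH in supernatant at 120 h, resazurin→resorufin fluorescence, gain-of-signal.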
# [11] = IUF_NPC2-5_cell_number_120hr: Cell Number Assessment at 120 hours in the Leibniz Research Institute for Environmental Medicine (IUF) Neural Progenitor Cell Migration and Differentiation Assay (NPC2-5) (AID 2284308);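 also: count of Hoechst-stained nuclei in migration zone around plated human neural progenitor spheres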
# Procedure, shortened: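 Hoechst-stained nuclei within the migration area were counted by automated high content imaging after 120 h. Single hNPC spheres differentiated on poly-D-lysine/laminin in DMEM/F12 (3:1) with 1% N2, compound present throughout, DMSO ≤0.1%.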
# [12] = IUF_NPC2-5_viability_120hr: Viability Assessment at 120 hours in the Leibniz Research Institute for Environmental Medicine (IUF) Neural Progenitor Cell Migration and Differentiation Assay (NPC2-5) (AID 2284312)
# Procedure, shortened: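 Human fetal (GW 16-19) neural progenitor spheres of 0.3 mm were plated on poly-D-lysine/laminin in N2 differentiation medium and exposed from day 0 for 120 h, with half-medium refresh at day 3. Viability was read as alamar blue resazurin-to-resorufin fluorescence against DMSO.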
# [13] = CCTE_Mundy_HCI_iCellGluta_NOG_NeuriteLength: CCTE's Neurite Outgrowth Assay in iCellGluta cells for Neurite Length, Mundy Lab (AID 2284318; active = hit-call score of the fitted dose curve at least 0.9, where 1 is the maximum)
# Procedure, shortened: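 Automated high-content imaging of betaIII-tubulin (Alexa Fluor-488) and Hoechst-stained cells gave neurite length, normalized to the DMSO baseline.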
# [14] = IUF_NPC1_cytotoxicity_72hr: Cytotoxicity Assessment at 72 hours in the Leibniz Research Institute for Environmental Medicine (IUF) Neural Progenitor Cell Proliferation Assay (NPC1) (AID 2284332; active = hit-call score of the fitted dose curve at least 0.9, where 1 is the maximum;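 also: rising LDH signal means more cytotoxicity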)
# Procedure, shortened: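 Single human fetal cortex neural progenitor spheres (GW 16-19, 0.25-0.35 mm) in EGF/FGF proliferation medium were exposed to compound for 72 h at 37C without renewal. Medium LDH release was read as resorufin fluorescence and fitted as gain-of-signal.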
# [15] = CCTE_Mundy_HCI_iCellGluta_NOG_NeuronCount: CCTE's Neurite Outgrowth Assay in iCellGluta cells for Neuron Count, Mundy Lab (AID 2284340; active = hit-call score of the fitted dose curve at least 0.9, where 1 is the maximum;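 also: cells fixed about 48 h after compound addition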)
# Procedure, shortened: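 Neuron count read by automated high-content imaging of Hoechst 33342 and betaIII-tubulin/Alexa Fluor-488 labelling in human iPSC glutamatergic neurons. Activity fitted relative to DMSO.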
# [16] = CCTE_Mundy_HCI_iCellGluta_NOG_NeuriteCount: CCTE's Neurite Outgrowth Assay in iCellGluta cells for Neurite Count, Mundy Lab (AID 2284342; active = hit-call score of the fitted dose curve at least 0.9, where 1 is the maximum;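 also: chemical exposure about 48 hours starting 2 hours after plating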)
smiles,measurement,setting,value
CC[Si](OC(C)=O)(OC(C)=O)OC(C)=O,outcome,"CD69, CD69 (gene 969)",inactive
O=Nc1ccc(Nc2ccccc2)cc1,AC50,[1],23.4 µM (active)
same,AC50,[2],50 µM (active)
same,AC50,SRD5A2 (gene 6716),75.4 µM (active)
same,AC50,SERPINA7 (gene 6906),15.9 µM (active)
CC(=O)OCCC(C)CC(C)(C)C (centres undefined),outcome,"CD69, CD69 (gene 969)",inactive
CC(C)=CCC[C@](C)(O)[C@@H]1CC=C(C)CC1,outcome,[1],inactive
same,outcome,[2],inactive
same,outcome,SRD5A2 (gene 6716),inactive
same,AC50,SERPINA7 (gene 6906),19.2 µM (active)
CCCCCCCCCCCCCCCC(=O)OC[C@H](O)[C@H]1OC(=O)C(O)=C1O,AC50,IYD (gene 389434),25.6 µM (active)
same,outcome,[1],inactive
same,outcome,[2],inactive
same,outcome,SRD5A2 (gene 6716),inactive
N#Cc1ccc(CC(=NNC(=O)Nc2ccc(OC(F)(F)F)cc2)c2cccc(C(F)(F)F)c2)cc1,outcome,[3],inactive
same,outcome,[4],inactive
same,outcome,[5],inactive
same,outcome,[6],inactive
same,AC50,[7],0.784 µM (active)
same,outcome,[8],inactive
same,outcome,[9],inactive
same,outcome,[10],inactive
same,outcome,[11],inactive
same,outcome,[12],inactive
same,outcome,[13],inactive
same,outcome,[14],inactive
same,outcome,[15],inactive
COc1cc(C=O)ccc1OC(=O)C(C)C,outcome,"CD69, CD69 (gene 969)",inactive
Cc1cc(C2(c3cc(C)c(O)cc3C)OS(=O)(=O)c3ccccc32)c(C)cc1O,outcome,"CD69, CD69 (gene 969)",inactive
C[C@H]1C[C@@H]2[C@H]([C@@H](O)C[C@@]3(C)[C@H]2CC[C@]3(O)C(=O)CO)[C@@]2(C)C=CC(=O)C=C12,outcome,"CD69, CD69 (gene 969)",inactive
O=C1OC2(c3cc(Br)c(O)c(Br)c3Oc3c2cc(Br)c(O)c3Br)c2c(Cl)c(Cl)c(Cl)c(Cl)c21,AC50,IYD (gene 389434),23.7 µM (active)
CCCCCCCCCCCCCOS(=O)(=O)O,AC50,IYD (gene 389434),34.2 µM (active)
same,AC50,[1],50 µM (active)
same,AC50,[2],43.2 µM (active)
same,AC50,SRD5A2 (gene 6716),81.8 µM (active)
same,AC50,SERPINA7 (gene 6906),31 µM (active)
CCN(CC)c1ccc2c(-c3ccccc3C(=O)O)c3ccc(=[N+](CC)CC)cc-3oc2c1,outcome,[1],inactive
same,outcome,[2],inactive
same,AC50,SRD5A2 (gene 6716),22.1 µM (active)
NCCNCCN,outcome,"CD69, CD69 (gene 969)",inactive
C=CCOC(=O)CCC1CCCCC1,outcome,"CD69, CD69 (gene 969)",inactive
O=C(Oc1ccccc1)c1ccc(O)cc1,AC50,SERPINA7 (gene 6906),12.6 µM (active)
CCC(=O)OCc1ccccc1,outcome,"CD69, CD69 (gene 969)",inactive
c1ccc(CCCc2ccccn2)cc1,AC50,SERPINA7 (gene 6906),22.2 µM (active)
BrC1CCC(Br)C(Br)CCC(Br)C(Br)CCC1Br (centres undefined),outcome,[1],inactive
same,outcome,[2],inactive
same,outcome,SRD5A2 (gene 6716),inactive
Nc1cc([N+](=O)[O-])ccc1O,outcome,"CD69, CD69 (gene 969)",inactive
CCCCCCCCCCCCCCCC(=O)O,AC50,IYD (gene 389434),80.9 µM (active)
OC1OC[C@@H](O)[C@H](O)[C@H]1O (some centres undefined),outcome,"CD69, CD69 (gene 969)",inactive
CCCCCC(CO)CCC (centres undefined),outcome,[1],inactive
same,outcome,[2],inactive
same,outcome,SRD5A2 (gene 6716),inactive
O=C1c2ccccc2C(=O)N1SC1CCCCC1,AC50,SERPINA7 (gene 6906),29.4 µM (active)
CCCCCCCCCCCCCC(=O)O,AC50,IYD (gene 389434),100 µM (active)
same,outcome,[1],inactive
same,outcome,[2],inactive
same,outcome,SRD5A2 (gene 6716),inactive
Cc1ccc(S)cc1,AC50,SERPINA7 (gene 6906),1.59 µM (active)
OC[C@H]1O[C@H](O[C@]2(CCl)O[C@H](CCl)[C@@H](O)[C@@H]2O)[C@H](O)[C@@H](O)[C@H]1Cl,outcome,"CD69, CD69 (gene 969)",inactive
CCN(CC)c1ccc(C(=C2C=CC(=[N+](CC)CC)C=C2)c2ccc(S(=O)(=O)O)cc2S(=O)(=O)[O-])cc1,outcome,[1],inactive
same,AC50,[2],13 µM (active)
same,AC50,SRD5A2 (gene 6716),3.22 µM (active)
CC(=O)[C@H]1CC[C@H]2[C@@H]3CC=C4C[C@@H](O)CC[C@]4(C)[C@H]3CC[C@]12C,outcome,"CD69, CD69 (gene 969)",inactive
CN(C)C(=N)N=C(N)N,outcome,[3],inactive
same,outcome,[4],inactive
same,outcome,[5],inactive
same,outcome,[6],inactive
same,outcome,[7],inactive
same,outcome,[9],inactive
same,outcome,[10],inactive
same,outcome,[11],inactive
same,outcome,[12],inactive
same,outcome,[13],inactive
same,outcome,[14],inactive
same,outcome,[16],inactive
CC1CC(OC(=O)c2ccccc2O)CC(C)(C)C1 (centres undefined),outcome,[1],inactive
same,outcome,[2],inactive
same,outcome,SRD5A2 (gene 6716),inactive

# Reference: PubChem BioAssay (EPA / NIEHS)
